Consider nine molecules from PubChem BioAssay (NCI).

Test in all cases: NCI-60 one-dose screen, 48 h (100 = growth as untreated, 0 = no growth, -100 = all killed)
Assay [1] deals with HCT-15 colon. Particulars: 10 µM unless noted.
Assay [2] concerns HT29 colon. Conditions: 10 µM unless noted.
Assay [3] relates to SNB-75 CNS. Conditions: 10 µM unless noted.
The subject of assay [4] is SNB-19 CNS. Particulars: 10 µM unless noted.
In assay [5] the test system is U251 CNS. Particulars: 10 µM unless noted.
Assay [6] has as its system SK-MEL-5 melanoma. Particulars: 10 µM unless noted.
Assay [7] has as its system UACC-62 melanoma. Particulars: 10 µM unless noted.
In assay [8] the test system is SK-MEL-28 melanoma. Particulars: 10 µM unless noted.
The test system of assay [9] is SK-MEL-2 melanoma. Particulars: 10 µM unless noted.
Assay [10] deals with EKVX NSCLC. Particulars: 10 µM unless noted.
Assay [11] relates to SN12C renal. Conditions: 10 µM unless noted.
In assay [12] the test system is UO-31 renal. Conditions: 10 µM unless noted.
The subject of assay [13] is TK-10 renal. Conditions: 10 µM unless noted.
Assay [14] concerns ACHN renal. Conditions: 10 µM unless noted.
The test system of assay [15] is CAKI-1 renal. Conditions: 10 µM unless noted.
In assay [16] the test system is A498 renal. Conditions: 10 µM unless noted.
Assay [17] concerns CCRF-CEM leukemia. Conditions: 10 µM unless noted.
For assay [18], the system named is MOLT-4 leukemia. Particulars: 10 µM unless noted.
In assay [19] the test system is PC-3 prostate. Conditions: 10 µM unless noted.
Assay [20] concerns LOX IMVI melanoma. Conditions: 10 µM.

About 83,000 compounds went through this panel and 20% of them were active in at least one assay; those are over-represented in the sample as a whole.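 Testing used 96-well plates and a 48-hour single-concentration exposure. Example: -40 means 40% of the starting cells died.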 Unmarked numbers belong to inactive results. The source made the active and inactive calls. Rule for the calls: active = growth percent below 10; inactive = the rest.

Consider `COc1cccc(N=CNc2cccc(OC)c2)c1`, for which the growth in assay [1] is 85.2%; in [2], 99.6%; in assay [3] it was 90.8%; in assay [4] it was 103%; in [5], 95.9%; in [6], 99%. For the same molecule, the growth in assay [7] was 56.4%; in [8] it was 106%; in [9] it was 86.3%; in [10], 99.4%; in assay [11] it was 101%; in assay [12] it was 91.1%. Moreover, the growth in [13] was 113%; in [14], 86.2%; in assay [15], 87.7%; in assay [16] it was 93.2%; in assay [17], 94.7%; in assay [18], 90.9%.

`CNc1ccccc1C(=O)N/N=C/C=C/c1ccccc1`: the growth in assay [1] is 33.8%; in assay [2], 3.82% (active); in [3] it was -15.6% (active); in [4] it was 53.9%; in assay [19] it was 18.7%; in assay [6], 18.2%. For the same molecule, the growth was 49.3% in [7]; 14.7% in [20]; 39.3% in [8]; 3.74% (active) in assay [9]; 48.7% in [11]; 43.8% in assay [12]. Further, the growth in assay [13] is 31.1%; in assay [14] it was 58.2%; in assay [15], 12.7%; in [16], -8.31% (active); in assay [17] it was 12%; in assay [18], 18.5%.

In the case of `COc1cccc(C(=O)O)c1OC`, the growth in [1] was 101%; in assay [2], 96.8%; in assay [3], 90.8%; in assay [4], 106%; in assay [5], 98.2%; in assay [6] it was 104%. The growth in assay [20] was 99%; in assay [8] it was 102%; in assay [9], 99.3%; in [10], 91.9%; in assay [11], 96.6%; in assay [12] it was 86.5%. Besides, the growth in assay [13] was 96.2%; in [14], 93%; in [15], 97.4%; in assay [16], 97.4%; in assay [17] it was 107%; in [18], 110%.

As to `O=C(Oc1ccccc1Cl)c1ccc(Cl)cc1Cl`, the growth is 103% in assay [1]; 105% in [2]; 91.8% in assay [3]; 99.6% in [4]; 89.5% in [5]; 102% in assay [6]. In addition, the growth is 104% in assay [20]; 109% in assay [8]; 109% in assay [9]; 94.4% in [10]; 85.4% in [12]; 103% in assay [13]. For the same molecule, the growth in [14] is 103%; in [15], 99.8%; in assay [16], 94.2%; in assay [17], 99.9%; in assay [18], 110%.

`CCOC(=O)c1ccc(Nc2sc(C(=O)c3ccc(Br)cc3)c(N)c2C#N)cc1`: the growth in assay [1] is 27%; in assay [2] it was 2.05% (active); in assay [3], -18.6% (active); in [4], 62.5%; in assay [19], 17.5%; in assay [6], 12.6%. The growth is 36.7% in assay [7]; 38.8% in assay [20]; 36.3% in [8]; 21.7% in [9]; 43.9% in [11]; 25.6% in assay [12]. In addition, the growth in assay [13] is 42.4%; in assay [14], 44%; in assay [15], 10.7%; in assay [16] it was -8.46% (active); in assay [17], 12.8%; in [18], 33.5%.

As for `O=c1cc(C(F)(F)F)[nH]c(=S)[nH]1`, the growth was 103% in assay [1]; 108% in [2]; 102% in assay [3]; 94.4% in assay [4]; 101% in assay [5]; 98.7% in assay [6]. Moreover, the growth was 99.5% in [7]; 105% in [8]; 111% in assay [9]; 95% in assay [10]; 95% in [11]; 87.3% in assay [12]. Moreover, the growth in [13] was 97.7%; in assay [14] it was 108%; in assay [15], 88%; in assay [16], 139%; in assay [17], 119%; in assay [18], 105%.

Turning to `COC(=O)c1ccc([N+](=O)[O-])c(C)c1`, the growth in [1] was 94.9%; in assay [2] it was 121%; in [3] it was 88.4%; in [4] it was 119%; in assay [5], 101%; in assay [6], 109%. The growth in assay [7] is 107%; in [20], 107%; in [8], 102%; in [9], 116%; in assay [10], 109%; in [11], 109%. The growth in assay [12] was 79.9%; in [13], 128%; in assay [14], 97.1%; in assay [16], 79.5%; in assay [17] it was 4.56% (active); in [18], 112%.

As for `NNc1ncnc2c1ncn2C1OC(CO)C(O)C1O` (stereo unspecified), the growth was 11.2% in assay [1]; 9.12% (active) in [2]; 94.2% in [3]; 57.8% in assay [4]; 39.7% in [5]; 88.4% in assay [6]. Besides, the growth in assay [20] is 32.6%; in [8], 88.8%; in [9] it was 73.5%; in [10], 60.5%; in assay [11] it was 27.7%; in assay [12], 38.1%. Also, the growth is 52.8% in assay [13]; 15.2% in assay [14]; 36.1% in assay [15]; 43% in [16]; 72% in assay [17]; 109% in [18].

As for `COc1ccc(C2CCCCC2=O)cc1` (stereo unspecified), the growth in assay [1] is 98.6%; in assay [2], 108%; in assay [3], 101%; in assay [4] it was 111%; in [5], 99%; in assay [6], 110%. Besides, the growth in [7] is 110%; in assay [20], 96.6%; in assay [8] it was 111%; in assay [9], 119%; in assay [10] it was 102%; in assay [11] it was 109%. For the same molecule, the growth in assay [12] was 96.7%; in assay [14], 98.7%; in [15] it was 105%; in assay [16], 99.7%; in [17], 106%; in assay [18], 97.9%.
